Hits are enriched below; roughly 2.9% of the tested compounds scored in any of these assays.
Pol beta inh: inhibitors of human DNA polymerase beta; Pol beta primer extension/strand displacement, fluorescence kinetic; Potency, µM (highest dose often 114 µM), for the others: at the top dose activity change, negative = inhibition, most hits filed as inhibitors; actives 1.3% (n = 340,000); also: potency is read from the fitted curve at half-maximal effect; % is scaled to controls: 0 for no effect and ±100 for the full control effect
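Curves were derived by four-parameter Hill fits of normalized qHTS data. The kinetic fluorescent primer-extension read was taken at 0 and 10 min after 50 nM substrate, following a 15 min room-temperature preincubation of 10 nM enzyme with compounds.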
POLK inh: blocks human DNA polymerase kappa activity | Q9UBT6 | purified Pol kappa, fluorescent DNA synthesis assay, 10 min | Potency, µM (doses to about 107 µM), inactives show at the top dose activity, negative = inhibition, most hits filed as inhibitors | actives 0.53% (n = 400,000) | AID 588579; also: potency is read from the fitted curve at half-maximal effect; % is scaled to controls: 0 for no effect and ±100 for the full control effect
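Fluorescent qHTS in 1536-well format: enzyme (10 nM) and compound sat 15 min at room temperature before 50 nM substrate (final) was added. Signal taken at 0 and 10 min; no-enzyme buffer wells were negative controls.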
POLI inh: blocks human DNA polymerase iota activity | Potency, µM (doses to about 115 µM), for inactives: at the highest dose activity, negative = inhibition, usual class: inhibitors | actives 1% (n = 390,000) | Pol iota fluorescent replication assay, 10 min | Q9UNA4; also: potency is read from the fitted curve at half-maximal effect
Target sequence (Q9UNA4 whole entry, looked up): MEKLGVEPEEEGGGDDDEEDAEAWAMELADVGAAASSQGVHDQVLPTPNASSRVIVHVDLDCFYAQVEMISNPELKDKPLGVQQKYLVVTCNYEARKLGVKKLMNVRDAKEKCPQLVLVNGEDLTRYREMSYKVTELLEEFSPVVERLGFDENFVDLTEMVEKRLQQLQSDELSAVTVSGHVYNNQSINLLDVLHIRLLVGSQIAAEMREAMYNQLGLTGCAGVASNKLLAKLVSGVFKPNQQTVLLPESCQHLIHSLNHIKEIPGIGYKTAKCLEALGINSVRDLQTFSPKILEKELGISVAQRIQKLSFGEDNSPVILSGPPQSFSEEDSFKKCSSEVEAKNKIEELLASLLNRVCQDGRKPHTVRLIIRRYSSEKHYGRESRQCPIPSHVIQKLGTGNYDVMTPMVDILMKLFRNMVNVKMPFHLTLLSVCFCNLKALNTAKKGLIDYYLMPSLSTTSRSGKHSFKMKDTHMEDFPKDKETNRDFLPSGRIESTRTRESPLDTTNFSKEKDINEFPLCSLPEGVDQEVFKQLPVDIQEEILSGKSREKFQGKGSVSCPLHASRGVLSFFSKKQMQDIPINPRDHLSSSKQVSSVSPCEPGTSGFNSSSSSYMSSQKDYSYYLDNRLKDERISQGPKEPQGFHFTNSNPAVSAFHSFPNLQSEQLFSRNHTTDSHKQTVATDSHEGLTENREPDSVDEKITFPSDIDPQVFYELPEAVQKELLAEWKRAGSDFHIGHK
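Fluorescent replication assay read twice, at 0 min and 10 min after adding 50 nM (final) substrate. Enzyme (10 nM) and compounds were first incubated 15 min at room temperature; enzyme-free buffer wells were negative controls.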
12-LOX inh: ALOX12 (human) lipoxygenase inhibition | Potency, µM (series often up to 108 µM), for inactives: at the top dose activity change, negative = inhibition, hits mostly inhibitors | actives 1.1% (n = 580,000) | purified 12hLO, xylenol orange hydroperoxide absorbance | AID 1671190; also: potency is read from the fitted curve at half-maximal effect; % is scaled to controls: 0 for no effect and ±100 for the full control effect
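Purified human 12hLO at 150 nM in 25 mM Hepes, 0.01% Triton X-100, pH 7.0, preincubated 15 min at room temperature with compound. Reaction started with 40 uM arachidonic acid, 30 min at room temperature. Hydroperoxide measured by Fe-xylenol orange, 573/405 nm absorbance ratio.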
PI5P4Ka inh: PI5P4K alpha (human) kinase inhibition. PI5P4Kalpha enzyme, ADP-Glo luminescence, 60 min; hits give low values. actives 1.2% (n = 330,000). AID 652105. max response, %. P48426; active = max response of -50% or lower; inconclusive = between -30% and -50%; inactive = -30% or higher; also: value at the top dose of about 77 µM; % is scaled to controls: 0 for no effect and ±100 for the full control effect
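Single end-point luminescence (ADP-Glo) quantified ADP from PI5P4Kalpha turnover; ATP 5 microM final, 1 h at RT, 0.1% CHAPS and 0.28 mM EGTA in HEPES pH 7.4.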
POLH inh: DNA polymerase eta (human) inhibition | Q9Y253 | recombinant Pol eta, fluorescent DNA replication assay | Potency, µM (titrated, usually from 114 µM), for the others: at the top dose activity change, negative = inhibition, most hits filed as inhibitors | actives 1.2% (n = 390,000); also: potency is read from the fitted curve at half-maximal effect; % is scaled to controls: 0 for no effect and ±100 for the full control effect
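Pol eta (10 nM) was preincubated with compounds for 15 min at room temperature, after which fluorescent replication substrate (50 nM final) was added to start the reaction. Fluorescence was read kinetically at 0 and 10 min.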
* marks the source's active call; other numbers are inactive results; ? = inconclusive; · = not tested or not shown; ! = not active in a repeat; [ ] = another dose, or the depositor's remark. Unless noted, calls follow the shape of the dose curve; as a rule, active = well fitted inhibition curve with a large enough effect; inconclusive = small, poorly fitted or top-dose-only effect, or another doubt; inactive = no such curve, though single readings can be large or run the other way.

SMILES	Pol beta inh	POLK inh	POLI inh	12-LOX inh	PI5P4Ka inh	POLH inh
NCCCC[C@@H]1NC(=O)c2cc([N+](=O)[O-])cc(I)c2SC[C@@H](C(N)=O)NC(=O)[C@H](Cc2ccc(O)cc2)NC1=O	10%	-6%	-20%	·	?	-4%
COC(=O)c1ccc(-n2nnc(-c3nsc(NC(=O)c4ccc(Cl)cc4)n3)c2C)cc1	56µM*	-9%	?	0%	·	-23%
CCc1ccc2c(c1)C(NC(C)=O)C(=O)N2CCN1CCOCC1 (centres undefined)	8%	-5%	2.2µM*	45µM*	2	?
CCSc1cc(N2CCOCC2)nc(-c2ccccc2)n1	5%	-1%	20%	11%	-1	-18%
CC(C)(CO)Nc1nc(-c2ccccc2)c2cc(Br)ccc2n1	·	·	·	-35%	·	·
COc1cccc2cc(-c3cc(=O)oc4ccc(OS(=O)(=O)c5ccccc5)cc34)oc12	·	·	·	-27%	·	·
Cc1ccccc1CNC1CCCCC1	0%	-27%	5%	-6%	4	-19%
COc1ccc(OC)c(C2CC(c3ccc(NS(C)(=O)=O)cc3)=NN2C(=O)c2cccs2)c1 (centres undefined)	·	·	·	-10%	·	·
Cc1ccc2[nH]c(CSc3nnc(NC(=O)c4ccc(Cl)cc4)s3)cc(=O)c2c1	-14%	-13%[60.1 µM]	-7%	-14%	·	8%
Cc1[nH][nH]c(=O)c1C(c1c(C)[nH][nH]c1=O)c1cn(Cc2ccc(F)cc2)c2ccccc12	0%	-7%	2.2µM*	·	-26	-11%
CCN(CC)C(=O)c1cccc(NC(=O)c2cc(C3CC3)nc3ccccc23)c1	·	·	·	-28%	·	·
c1ccc2c(Nc3nc4c(s3)CCCC4)cccc2c1	0%	-8%	1%	0%	-13	-14%
O=C(COC(=O)/C=C/c1ccc(F)cc1)NCc1ccco1	5%	-9%	46%	-18%	2	-14%
COc1ccc(CCNC(=S)NC(=O)c2ccccc2)cc1OC	3%	-11%	26%	?	·	-8%
S=c1[nH]nc(-c2ccc(Cl)cc2)n1-c1ccc(Cl)cc1	23%	-7%	108%	10µM*	0	-8%
CCCOC(=O)c1ccc(Oc2c(C)oc3cc(OC)ccc3c2=O)cc1	·	·	·	0%	·	·
CN1CCN([C@@H]2[C@H](O)[C@H](CO)O[C@@H]2CN(Cc2ccc(Cl)cc2)Cc2cccc(Cl)c2)CC1	·	·	·	14µM*	·	·
Cc1ccn2c(-c3csc(NCc4ccccc4)n3)c(C)nc2c1	-15%	-19%	-1%	11µM*	9	-9%
CCN(CC)CCNC(=O)C(=O)Nc1cccc2[nH]ccc12	·	·	·	-14%	·	·
Cc1oc(-c2ccccc2Cl)nc1CS(=O)CC(=O)NCc1ccc(Cl)cc1 (centres undefined)	-7%	-7%	79µM*!	-25%	5	-6%
CC(C)(C)c1ccc(-c2cc(C[C@H]3CNCC[C@H]3CC(=O)NC3CCCCC3)no2)cc1	·	·	·	32µM*	·	·
O=C(CSc1nc2ccc(NC(=O)C3CCCCC3)cc2s1)Nc1ccc(Cl)cc1	·	·	·	73%	·	·
CC(=O)Nc1ccc(C(=O)CSc2nnc(-c3ccccc3)n2-c2ccccc2)cc1	10µM*	5%	?	0%	·	-9%
c1ccc(-c2nc3ccccc3[nH]2)cc1	0%	-22%	?	7%	2	-9%
O=C1C([N+](=O)[O-])=C(O)c2cccc3cccc1c23	11µM*	·	·	·	·	·
SMILES	Pol beta inh	POLK inh	POLI inh	12-LOX inh	PI5P4Ka inh	POLH inh
Cc1cccc(N2CCN(S(=O)(=O)c3ccc4[nH]c(=O)ccc4c3)CC2)c1C	-19%	-26%	?	18%	-2	5%
CS(=O)(=O)c1ccc(C(=O)OCC(=O)NC23CC4CC(CC(C4)C2)C3)cc1[N+](=O)[O-]	1%	-6%	22µM*	-14%	0	16µM*
CC(=O)c1ccc(S(=O)(=O)Nc2ccc(-c3ccc(N4CCCCC4)nn3)cc2)cc1	?	-15%[60.1 µM]	?	-6%	·	79µM*
CN(C(=O)CSc1nc(N2CCCC2)c2c(c1C#N)CCCC2)c1ccccc1	·	·	·	25%	·	·
C=CCNC(=O)NCc1cccc(C(N)=O)c1	·	·	·	29%	·	·
CCOC(=O)COc1nc(-c2ccc(C)cc2)cc(-c2ccco2)c1C#N	0%	-3%	0%	195%	-1	-16%
O=C(NCCO)c1ccc(CSc2nc3ccccc3[nH]2)cc1	32%	-3%	21%	?	-2	-11%
COc1ccc(NC(=O)/C(Cl)=C(/Cl)S(=O)(=O)Cc2ccc(C)cc2)cn1	-1%	-6%	?	·	-7	14µM*
CCOc1ccc2[nH]c(C(=O)N/N=C/c3cc(OC)c(OC)c(OC)c3)cc2c1	13µM*	-30%	-15%	0%	4	?
Oc1ccc(Cl)c2cccnc12	·	-12%	9%	4.5µM*!	-2	-8%
Cc1cc(=O)[nH]c(/N=C(\N)Nc2cccc3ccccc23)n1	22µM*	-4%	?	?	3	?
N#C/C(=C/c1ccc(OCC(F)(F)F)cc1)c1ccccn1	·	·	·	3%	·	·
C/C(CC(=O)Nc1cc(Cl)ccc1Cl)=N\NC(N)=S	11%	-20%	-3%	?	6	4%
CCC(C)(C(=O)NC1CCCCC1)N(C(=O)CNC(=O)c1ccccc1)c1ccc(C)cc1 (centres undefined)	·	·	·	-5%	·	·
CCCCSCc1ccc(C(=O)O)o1	6%	0%	-11%	?	·	-7%
